Test results: PubChem BioAssay AID1159580 (chemical genetic matrix, 2015)
The campaign covered roughly 5,500 compounds. About 2,000 (36%) were called active. Inconclusive results (about 18%) are left out. Rule as the data show it: active = normalized growth mostly below about 0.91 (no sharp cut-off); inconclusive = no clear call, values can overlap the other calls; inactive = mostly above about 0.92. The list shows a part of the results.

Assay: chemical genetic growth profiling, strain panel (AID 1159580);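 also: tested at 20 µM; growth read once vehicle control cultures reached saturation at 30 °C; 1 = growth at the plate median or of vehicle wells; lower values mean less growth of the strain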
Conditions: S. cerevisiae deletion strains, growth OD

Measured: normalized growth

CC(C)NCC(O)c1ccc(NS(C)(=O)=O)cc1 (stereo unspecified)
inactive: locus YAL040C, strain CLN3, stronger effect = lower value 1.01 | locus YCL061C, strain MRC1 (second series), stronger effect = lower value 1 | locus YDR363W, strain ESC2, stronger effect = lower value 0.973 | locus YER002W, strain NOP16, stronger effect = lower value 1 | locus YGR078C, strain PAC10, stronger effect = lower value 1.01 | locus YJR075W, strain HOC1, stronger effect = lower value 0.986 | locus YMR263W, strain SAP30, stronger effect = lower value 1 | locus YMR307W, strain GAS1, stronger effect = lower value 1.02 | locus YNL153C, strain GIM3, stronger effect = lower value 1.04 | locus YNL175C, strain NOP13, stronger effect = lower value 1 | locus YNL197C, strain WHI3, stronger effect = lower value 1.01 | locus YNL224C, strain SQS1, stronger effect = lower value 1 | locus YNL322C, strain KRE1, stronger effect = lower value 0.985 | locus YOR083W, strain WHI5 (second series), stronger effect = lower value 1 | locus YPL055C, strain LGE1, stronger effect = lower value 0.977 | locus YPL241C, strain CIN2, stronger effect = lower value 0.999
